In experiment [1] the test system is Wnt5a (protein binding on small-molecule microarray). Kind of experiment: small molecules binding Wnt5a protein – biophysical, small-molecule microarray, 635/667 nm fluorescence, primary screen (AID 1142).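 Further: fluorescence read at 667 nm with signal to noise per printed feature.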 Conditions: 635 nm fluorescence, higher = more signal.
A short description of experiment [2]: ATP-based viability of Huh7 replicon cells – cell-based, CellTiter-Glo luminescence, basal, 48 h, cytotoxicity control for HCV replication inhibitor project, primary screen (AID 1143).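 Further: Huh7 hepatoma cells carrying a hepatitis C replication reporter with no stimulus; test concentration not given here.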 The settings on record: higher = more signal, called active from +8 up or from −8 down.
Experiment [3] can be described thus: Pseudomonas biofilm growth suppression – PAO1 strain, BacTiter-Glo luminescence, LB-PBS, primary screen (AID 1144). Conditions: P. aeruginosa PAO1 biofilm, 12 h, higher = more signal.
Experiment [4] is described as follows: basal CRE-LacZ reporter activity in PC12 – cell-based, unstimulated, primary screen (AID 1145). Conditions: no forskolin, luminescence, 4.5 h, higher = more signal, called active from +8 up or from −8 down.
Experiment [5] can be described thus: forskolin-driven CRE-LacZ activity in PC12 – cell-based, CRE-LacZ reporter, forskolin-stimulated, primary screen (AID 1146).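 Further: PC12 cells with 6xCRE LacZ reporter stimulated by forskolin 10 µM; beta-galactosidase reporter signal reflecting CREB driven transcription.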 Conditions: luminescence, 4.5 h, higher = more signal, called active from +8 up or from −8 down.
In experiment [6] the target is Streptavidin (Streptomyces avidinii) (UniProt P22629). Nature of the experiment: compounds binding control protein streptavidin – biophysical, small-molecule microarray, 635/667 nm fluorescence, artefact control for SMM compound annotation, primary screen (AID 1147).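 Further: signal reflects streptavidin binding to arrayed compounds as a control protein.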 The settings on record: higher = more signal.
Chain of Streptavidin (Streptomyces avidinii) (P22629 whole entry, looked up): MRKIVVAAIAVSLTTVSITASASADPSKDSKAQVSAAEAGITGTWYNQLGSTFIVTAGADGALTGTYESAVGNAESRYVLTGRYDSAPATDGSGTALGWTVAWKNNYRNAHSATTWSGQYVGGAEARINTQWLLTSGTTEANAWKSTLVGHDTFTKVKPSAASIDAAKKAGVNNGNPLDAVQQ
Experiment [7] can be described thus: probe aInhba binding on compound microarray – biochemical, small-molecule microarray, 635/667 nm fluorescence, primary screen (AID 1148).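 Further: score merges 667nm spot fluorescence with signal-to-noise for antibody binding to printed compounds.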 The settings on record: higher = more signal.
Experiment [8] addresses Torsin-1A (Homo sapiens) (UniProt O14656). Kind of experiment: TOR1A wild-type binding on microarray – cell lysate, small-molecule microarray, lysate, 635/667 nm, primary screen (AID 1149). The settings on record: COS7 hTOR1A-WT lysate, 635 nm fluorescence, higher = more signal.
For experiment [9] the target is unchanged. Nature of the experiment: torsin A mutant lysate binding on microarrays – cell lysate, small-molecule microarray, COS7 lysate, 635/667 nm fluorescence, primary screen (AID 1150).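 Further: score pools 667 nm emission and signal to noise measuring lysate protein binding.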 The settings on record: COS7 hTOR1A mutant lysate, 635 nm fluorescence, higher = more signal.
Experiment [10] has as its system Sonic hedgehog protein (Shh). Nature of the experiment: Sonic hedgehog microarray binding compounds – biochemical, small-molecule microarray, 635/667 nm fluorescence, primary screen (AID 1151).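 Further: Shh protein binding to compounds spotted on small-molecule microarray slides; score combines spot fluorescence intensity with signal-to-noise across triplicate slides.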 The settings on record: 635 nm fluorescence, higher = more signal.

Data on 14 molecules can be found in PubChem BioAssay.

Molecules are shown by their SMILES. Activity calls are given as the source filed them. Unless noted, how the calls were made is not given here.

Chain of Torsin-1A (Homo sapiens) (O14656 whole entry, looked up): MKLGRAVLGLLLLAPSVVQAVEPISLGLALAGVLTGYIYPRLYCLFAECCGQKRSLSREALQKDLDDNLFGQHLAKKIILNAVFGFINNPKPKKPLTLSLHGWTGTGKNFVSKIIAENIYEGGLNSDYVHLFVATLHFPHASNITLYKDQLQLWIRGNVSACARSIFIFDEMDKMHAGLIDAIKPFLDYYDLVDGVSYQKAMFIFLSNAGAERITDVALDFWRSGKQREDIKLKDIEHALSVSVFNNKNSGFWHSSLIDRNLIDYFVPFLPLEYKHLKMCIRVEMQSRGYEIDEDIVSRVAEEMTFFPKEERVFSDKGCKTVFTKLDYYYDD

For the molecule `CC(=O)NCCCC[C@@H]1NC(=O)[C@@H]2C[C@H](C(=O)NCCCCCN)[C@H](c3cccc(OCCO)c3)N2C1=O`, the composite z-score is 0.698 in experiment [1]; 1.37 in experiment [6]; -0.19 in experiment [7]; 0.738 with Torsin-1A (Homo sapiens) [8]; -0.0879 with Torsin-1A (Homo sapiens) [9]; 1.66 in experiment [10]. The z-score was -0.804 (inactive) in experiment [2], -1.02 (inactive) in experiment [3], -1.34 (inactive) in experiment [4] and -0.892 (inactive) in [5].
In the case of `[N-]=[N+]=Nc1ccccc1C[C@@]1(C(N)=O)N=C(c2ccc(OCCCO)cc2)O[C@@H]1c1ccccc1N=[N+]=[N-]`, the composite z-score in [1] was 0.351; in experiment [6] it was 0.823; in experiment [7], 0.258; with Torsin-1A (Homo sapiens) [8] it was 0.252; with Torsin-1A (Homo sapiens) [9], 0.789; in experiment [10], -0.535. Further, the z-score in experiment [2] is -5.17 (inactive); in experiment [3] it was -0.0225 (inactive); in experiment [4], -0.207 (inactive); in experiment [5] it was -1.89 (inactive).
Turning to `C=CC[C@]1(C(=O)N2CCOCC2)COC(c2ccc(OCCCO)cc2)=N1`, the composite z-score worked out at 0.0993 in experiment [1]; 1.76 in experiment [6]; 0.166 in experiment [7]; 1.74 with Torsin-1A (Homo sapiens) [8]; 2.16 in the experiment with Torsin-1A (Homo sapiens) [9]; 0.935 in [10]. In addition, the z-score in [2] was -2.76 (inactive); in [3], -0.974 (inactive); in experiment [4], 2.01 (inactive); in [5] it was -0.778 (inactive).
Take `NCCCCCCNC(=O)[C@@H]1C[C@@H]2C(=O)N[C@@H](CCCCN)C(=O)N2[C@@H]1c1ccc(O)cc1`: the composite z-score was 0.0704 in experiment [1]; -0.865 in experiment [6]; 0.033 in experiment [7]; 0.822 in the experiment with Torsin-1A (Homo sapiens) [8]; 1.03 in the experiment with Torsin-1A (Homo sapiens) [9]; 1.62 in experiment [10]. Further, the z-score in experiment [2] is -2.28 (inactive); in experiment [3] it was -0.611 (inactive); in [4], -1.35 (inactive); in experiment [5] it was -0.965 (inactive).
In the case of `CCCC#C[Si](O[C@H](CC)c1cn([C@H](C)c2ccccc2)nn1)(C(C)C)C(C)C`, the composite z-score is 0.0759 in experiment [1]; -0.121 in experiment [6]; 0.143 in experiment [7]; 0.575 with Torsin-1A (Homo sapiens) [8]; 0.95 in the experiment with Torsin-1A (Homo sapiens) [9]; 0.275 in experiment [10]. For the same molecule, the z-score in [2] is -0.746 (inactive); in [3] it was -0.616 (inactive); in experiment [4], -0.621 (inactive); in experiment [5], -0.929 (inactive).
Consider `CCCC[C@@H](O)C1=C(COC)C[C@H]2C(=O)N(C)C(=O)[C@H]2[C@H]1CO`, for which the composite z-score is 0.0849 in experiment [1]; 0.45 in experiment [6]; -0.128 in [7]; 0.32 with Torsin-1A (Homo sapiens) [8]; 0.227 with Torsin-1A (Homo sapiens) [9]; 0.882 in [10]. Also, the z-score in [2] is -1.61 (inactive); in [3] it was -1.55 (inactive); in [4], -0.0581 (inactive); in experiment [5], -1.18 (inactive).
Regarding `COC(=O)[C@@]1(Cc2ccc(OC)cc2)[C@H]2c3cc(C(=O)N(C)C)n(Cc4ccc(OC(F)(F)F)cc4)c3C[C@H]2CN1C(=O)c1ccccc1`, the composite z-score in [1] was -0.223; in experiment [6] it was 0.539; in experiment [7] it was 0.185; with Torsin-1A (Homo sapiens) [8], -0.178; in the experiment with Torsin-1A (Homo sapiens) [9] it was 0.555; in [10] it was -0.955. In addition, the z-score in [2] is -2.6 (inactive); in experiment [3], 0.043 (inactive); in experiment [4], 4.4 (inactive); in [5] it was 74 (active).
As to `NCCCCCNC(=O)[C@@H]1C[C@@H]2C(=O)N[C@@H](CCCCN)C(=O)N2[C@@H]1c1ccc(O)cc1`, the composite z-score in [1] was -0.0113; in experiment [6] it was 0.811; in experiment [7], 0.217; with Torsin-1A (Homo sapiens) [8] it was 0.811; with Torsin-1A (Homo sapiens) [9], 1.59; in experiment [10], 1.99. For the same molecule, the z-score in experiment [2] was -0.308 (inactive); in experiment [3], -0.148 (inactive); in [4] it was 0.0205 (inactive); in [5], -0.878 (inactive).
Turning to `COCCOC(=O)N1C(=O)[C@@]2(c3ccccc31)[C@H](C(=O)NC[C@H](O)c1ccccc1)[C@H]1C(=O)O[C@H](c3ccccc3)[C@H](c3ccccc3)N1[C@@H]2c1ccc(O)cc1`, the composite z-score in experiment [1] stood at 0.852; in experiment [6], 1.09; in [7] it was 0.106; with Torsin-1A (Homo sapiens) [8] it was 0.877; with Torsin-1A (Homo sapiens) [9] it was 0.383; in experiment [10], 1.74. Further, the z-score in [2] was -1.98 (inactive); in experiment [3], -0.193 (inactive); in experiment [4] it was 0.155 (inactive); in [5], 2.34 (inactive).
In the case of `CCCCCC1=C2CNC(C)(C(=O)OC)C=C2C(C)C1=O` (stereo not given), the composite z-score in experiment [1] was 0.0456; in experiment [6], -0.162; in experiment [7] it was 0.0319; in the experiment with Torsin-1A (Homo sapiens) [8], -0.92; in the experiment with Torsin-1A (Homo sapiens) [9] it was -0.38; in experiment [10], -0.134. Moreover, the z-score in experiment [2] was -0.169 (inactive); in experiment [3] it was 0.18 (inactive); in experiment [4] it was 1.34 (inactive); in experiment [5], 1.76 (inactive).
For `COc1ccc(C#Cc2ccc3c(c2)[C@]2(C(=O)N3)[C@H](c3ccc(O)cc3)N3[C@H](c4ccccc4)[C@H](c4ccccc4)OC(=O)[C@H]3[C@@H]2C(=O)Nc2nc3ccccc3s2)cc1`, the composite z-score was 0.108 in experiment [1]; 1.02 in experiment [6]; 0.0797 in experiment [7]; 1.16 with Torsin-1A (Homo sapiens) [8]; 0.168 with Torsin-1A (Homo sapiens) [9]; 0.329 in experiment [10]. The z-score in [2] is -1.62 (inactive); in [3], -0.52 (inactive); in [4], 0.389 (inactive); in experiment [5], -0.513 (inactive).
In the case of `C#CCN(Cc1ccccc1Br)[C@H](/C=C/c1ccccc1)[C@@H](O)Cc1ccccc1`, the composite z-score was -0.356 in [1]; -0.385 in [6]; -0.179 in experiment [7]; -0.622 in the experiment with Torsin-1A (Homo sapiens) [8]; 0.543 with Torsin-1A (Homo sapiens) [9]; -0.866 in [10]. The z-score in experiment [2] was -2.2 (inactive); in [3] it was -0.109 (inactive); in experiment [4], 2.49 (inactive); in experiment [5] it was -0.697 (inactive).
On to `COC(=O)c1c(CC[C@@H](CO)NC(=O)N[C@@H](C)Cn2cc(-c3ccccn3)nn2)oc(C(C)=O)c1C(=O)OC`, for which the composite z-score in [1] is 0.182; in experiment [6], -0.893; in [7], 0.154; in the experiment with Torsin-1A (Homo sapiens) [8], 0.372; with Torsin-1A (Homo sapiens) [9], 0.591; in [10], 1.74. The z-score is -2.77 (inactive) in [2], -0.243 (inactive) in [3], 1.21 (inactive) in experiment [4] and 0.363 (inactive) in [5].
Turning to `CC1CC/C=C\[C@H]2OC34C=CCN(c5ccc6ccccc6c5)C(=O)[C@H]3N(CCCO)C(=O)[C@@H]4C2C(=O)O1` (stereo not given in full), the composite z-score was -1.1 in [1]; -1.1 in [6]; -0.293 in experiment [7]; -2.88 with Torsin-1A (Homo sapiens) [8]; -1.47 in the experiment with Torsin-1A (Homo sapiens) [9]; -0.749 in experiment [10]. The z-score was 0.0518 (inactive) in experiment [2], 1.57 (inactive) in experiment [3], 0.191 (inactive) in experiment [4] and 0.234 (inactive) in experiment [5].
